Results taken from the supplement of paper PMC7595190.

Columns and labels:
Assay in all cases: CellTox Green cytotoxicity fluorescence relative to DMSO vehicle (fold of vehicle RFU); higher = more cell death (loss of membrane integrity), active = 2 or more
[1] = tested on: CMK
In short: (§1)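 Three cell lines, MV4-11, CMK and Kasumi-1, were seeded at 4.0 × 10^4 cells per well into 96-well black optical-bottom plates containing CellTox Green reagent from the start. Compounds from the Selleckchem apoptosis library were diluted in DMSO, added one at a time at final 0.01, 0.1 or 1 µM with 0.1% DMSO as vehicle, and incubated at 37 °C in 5% CO2. Readings at 24, 48 and 72 h used excitation at 485 nm and emission at 520 nm. Values give cytotoxicity, taken as loss of membrane integrity, as fluorescence in fold of the DMSO vehicle.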

[2] = tested on: Kasumi-1
In short: as §1

[3] = tested on: MV4-11
In short: as §1

Measured: CellTox Green cytotoxicity fluorescence

CCOC(=O)C1=C(N)Oc2ccc(Br)cc2C1C(C#N)C(=O)OCC (stereo not given)
inactive: [1]; 0.01 µM, 24 h 0.931 | [1]; 0.01 µM, 48 h 0.915 | [1]; 0.01 µM, 72 h 0.892 | [1]; 0.1 µM, 24 h 0.944 | [1]; 0.1 µM, 48 h 0.948 | [1]; 0.1 µM, 72 h 0.975 | [1]; 1 µM, 24 h 0.954 | [1]; 1 µM, 48 h 0.967 | [1]; 1 µM, 72 h 0.968 | [2]; 0.01 µM, 24 h 0.946 | [2]; 0.01 µM, 48 h 0.93 | [2]; 0.01 µM, 72 h 0.927 | [2]; 0.1 µM, 24 h 0.923 | [2]; 0.1 µM, 48 h 0.902 | [2]; 0.1 µM, 72 h 0.875 | [2]; 1 µM, 24 h 1.01 | [2]; 1 µM, 48 h 1.05 | [2]; 1 µM, 72 h 1.06 | [3]; 0.01 µM, 24 h 0.97 | [3]; 0.01 µM, 48 h 0.991 | [3]; 0.01 µM, 72 h 1.01 | [3]; 0.1 µM, 24 h 0.944 | [3]; 0.1 µM, 48 h 0.944 | [3]; 0.1 µM, 72 h 0.948 | [3]; 1 µM, 24 h 0.96 | [3]; 1 µM, 48 h 0.957 | [3]; 1 µM, 72 h 0.957

C[C@H]1Oc2cc(cnc2N)-c2c(nn(C)c2C#N)CN(C)C(=O)c2ccc(F)cc21
inactive: [1]; 0.01 µM, 24 h 0.989 | [1]; 0.01 µM, 48 h 0.966 | [1]; 0.01 µM, 72 h 0.982 | [1]; 0.1 µM, 24 h 0.951 | [1]; 0.1 µM, 48 h 0.957 | [1]; 0.1 µM, 72 h 0.948 | [1]; 1 µM, 24 h 1 | [1]; 1 µM, 48 h 1.05 | [1]; 1 µM, 72 h 1.07 | [2]; 0.01 µM, 24 h 1.05 | [2]; 0.01 µM, 48 h 1.01 | [2]; 0.01 µM, 72 h 1.01 | [2]; 0.1 µM, 24 h 1.01 | [2]; 0.1 µM, 48 h 0.988 | [2]; 0.1 µM, 72 h 0.997 | [2]; 1 µM, 24 h 0.922 | [2]; 1 µM, 48 h 0.929 | [2]; 1 µM, 72 h 0.914 | [3]; 0.01 µM, 24 h 0.984 | [3]; 0.01 µM, 48 h 0.959 | [3]; 0.01 µM, 72 h 0.958 | [3]; 0.1 µM, 24 h 0.992 | [3]; 0.1 µM, 48 h 0.992 | [3]; 0.1 µM, 72 h 0.992 | [3]; 1 µM, 24 h 0.964 | [3]; 1 µM, 48 h 0.976 | [3]; 1 µM, 72 h 0.975

O=C1C(=O)N(Cc2ccc(Cl)c(Cl)c2)c2ccccc21 [Apoptosis Activator 2]
inactive: [1]; 0.01 µM, 24 h 1.01 | [1]; 0.01 µM, 48 h 1.02 | [1]; 0.01 µM, 72 h 1.01 | [1]; 0.1 µM, 24 h 1.03 | [1]; 0.1 µM, 48 h 1.04 | [1]; 0.1 µM, 72 h 1.02 | [1]; 1 µM, 24 h 0.981 | [1]; 1 µM, 48 h 1.01 | [1]; 1 µM, 72 h 0.986 | [2]; 0.01 µM, 24 h 0.997 | [2]; 0.01 µM, 48 h 1 | [2]; 0.01 µM, 72 h 1.01 | [2]; 0.1 µM, 24 h 1 | [2]; 0.1 µM, 48 h 0.985 | [2]; 0.1 µM, 72 h 0.971 | [2]; 1 µM, 24 h 1.02 | [2]; 1 µM, 48 h 1.04 | [2]; 1 µM, 72 h 1.04 | [3]; 0.01 µM, 24 h 0.971 | [3]; 0.01 µM, 48 h 0.978 | [3]; 0.01 µM, 72 h 0.98 | [3]; 0.1 µM, 24 h 1.02 | [3]; 0.1 µM, 48 h 1.03 | [3]; 0.1 µM, 72 h 1.02 | [3]; 1 µM, 24 h 1.02 | [3]; 1 µM, 48 h 1.13 | [3]; 1 µM, 72 h 1.13

N#CC(=Cc1ccc(-c2cc(Cl)ccc2Cl)o1)C(=O)Nc1cccc2ncccc12
inactive: [1]; 0.01 µM, 24 h 0.949 | [1]; 0.01 µM, 48 h 0.938 | [1]; 0.01 µM, 72 h 0.947 | [1]; 0.1 µM, 24 h 0.993 | [1]; 0.1 µM, 48 h 0.99 | [1]; 0.1 µM, 72 h 0.992 | [1]; 1 µM, 24 h 1 | [1]; 1 µM, 48 h 1.05 | [1]; 1 µM, 72 h 1.03 | [2]; 0.01 µM, 24 h 1 | [2]; 0.01 µM, 48 h 0.958 | [2]; 0.01 µM, 72 h 0.958 | [2]; 0.1 µM, 24 h 0.998 | [2]; 0.1 µM, 48 h 0.979 | [2]; 0.1 µM, 72 h 0.979 | [2]; 1 µM, 24 h 0.939 | [2]; 1 µM, 48 h 0.916 | [2]; 1 µM, 72 h 0.917 | [3]; 0.01 µM, 24 h 1.01 | [3]; 0.01 µM, 48 h 0.987 | [3]; 0.01 µM, 72 h 0.982 | [3]; 0.1 µM, 24 h 0.998 | [3]; 0.1 µM, 48 h 0.992 | [3]; 0.1 µM, 72 h 1.01 | [3]; 1 µM, 24 h 0.969 | [3]; 1 µM, 48 h 0.985 | [3]; 1 µM, 72 h 0.984

O=C(COc1ccc(Cl)cc1)NC1CCC(NC(=O)COc2ccc(Cl)cc2)CC1 (stereo not given)
inactive: [1]; 0.01 µM, 24 h 0.999 | [1]; 0.01 µM, 48 h 0.971 | [1]; 0.01 µM, 72 h 0.929 | [1]; 0.1 µM, 24 h 0.975 | [1]; 0.1 µM, 48 h 0.97 | [1]; 0.1 µM, 72 h 0.973 | [1]; 1 µM, 24 h 0.971 | [1]; 1 µM, 48 h 1.02 | [1]; 1 µM, 72 h 1.01 | [2]; 0.01 µM, 24 h 1.02 | [2]; 0.01 µM, 48 h 0.993 | [2]; 0.01 µM, 72 h 0.987 | [2]; 0.1 µM, 24 h 0.991 | [2]; 0.1 µM, 48 h 0.965 | [2]; 0.1 µM, 72 h 0.954 | [2]; 1 µM, 24 h 0.966 | [2]; 1 µM, 48 h 0.962 | [2]; 1 µM, 72 h 0.961 | [3]; 0.01 µM, 24 h 0.993 | [3]; 0.01 µM, 48 h 0.994 | [3]; 0.01 µM, 72 h 0.983 | [3]; 0.1 µM, 24 h 1.01 | [3]; 0.1 µM, 48 h 1.02 | [3]; 0.1 µM, 72 h 1.01 | [3]; 1 µM, 24 h 0.994 | [3]; 1 µM, 48 h 1.01 | [3]; 1 µM, 72 h 0.992
